Measurements published in PubChem BioAssay AID651814 (National Center for Advancing Translational Sciences (NCATS), 2012).
About 590 (28%) of roughly 2,100 compounds were called active. Not shown: some 42% with an inconclusive outcome. Calls follow the shape of the dose curve; as a rule, active = well fitted inhibition curve with a large enough effect; inconclusive = small, poorly fitted or top-dose-only effect; inactive = flat fitted curve, though single readings scatter. Some of the results follow.

target: DNA dC->dU-editing enzyme APOBEC-3F (Homo sapiens) (UniProt Q8IUX4); assay: qHTS for inhibitors of Vif-A3F interactions: Cherry picks; conditions: HeLa A3F-eYFP + Vif (tagged APOBEC3F with the HIV-1 protein that degrades it), eYFP fluorescence, 24 h; also: nearly all actives have a fitted effect of over 70% in size;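 as to max response: % of control where 0% means no effect; active compounds raise eYFP fluorescence by blocking Vif-driven A3F loss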
How it was run: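 HeLa cells stably expressing A3F-eYFP plus Vif, cultured overnight, then exposed to compounds at several concentrations for 24 h at 37 deg C. Reduced Vif-driven degradation read as rising eYFP fluorescence (488 nm ex/500-530 nm em) by laser-scanning cytometry; MG132 as positive control.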
Potency is read from the fitted curve at half-maximal effect.

DNA dC->dU-editing enzyme APOBEC-3F (Homo sapiens), sequence (Q8IUX4 whole entry, looked up): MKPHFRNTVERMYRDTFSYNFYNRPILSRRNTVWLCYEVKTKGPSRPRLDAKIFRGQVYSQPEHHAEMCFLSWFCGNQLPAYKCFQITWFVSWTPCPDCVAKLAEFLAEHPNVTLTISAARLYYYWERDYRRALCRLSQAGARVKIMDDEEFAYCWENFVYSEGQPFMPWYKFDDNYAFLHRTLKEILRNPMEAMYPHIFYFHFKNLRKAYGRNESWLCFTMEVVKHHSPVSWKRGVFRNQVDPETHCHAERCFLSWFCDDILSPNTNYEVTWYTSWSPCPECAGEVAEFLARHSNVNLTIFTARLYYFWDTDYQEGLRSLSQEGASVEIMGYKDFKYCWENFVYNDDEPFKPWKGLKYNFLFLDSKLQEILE

Which Potency does the source give for CC(NC(=O)c1ccc(Nc2nc3ccccc3n3nnnc23)cc1)c1ccccc1 (stereo not drawn) here?
The Potency was 16.4 µM (active).

CN1/C(=C\C=C(/C#N)C(=O)Nc2ccc(Cl)cc2)C(C)(C)c2ccccc21 was tested. Which Potency did it give?
The Potency was 3.14 µM (active).

For CCc1ccc(N=Nc2ccc(O)c3[nH]cnc23)cc1, which Potency is on record?
The Potency was 13 µM (active).

O=C(NN(c1ccccc1)c1ccccc1)c1ccc([N+](=O)[O-])o1 was tested. Which max response did it give?
The max response was -20.2% (inactive).

CCc1ccc2nc(SCC(=O)Nc3ccccc3N3CCOCC3)c(C#N)cc2c1 was tested. Which Potency did it give?
The Potency was 1.46 µM (active).

How did the max response turn out when Cc1ccc(-c2ccc(/C=N/NC(N)=S)o2)cc1 was run?
Its max response is -8.18% (inactive).

How did the max response turn out when CCCSc1nnc(N2C(=O)C(O)=C(C(=O)c3ccco3)C2c2ccccc2F)s1 (stereo not drawn) was run?
The max response was -6.1% (inactive).

Cc1ccc(S(=O)(=O)Nc2cc(Cl)c(O)c3ncccc23)cc1 was tested. Which max response did it give?
Its max response is -26.9% (inactive).

COc1ccc(N=Cc2sc(O)c3ccccc23)cc1 was tested. Which Potency did it give?
Its Potency is 8.86 µM (active).

For O=C(NC(=S)N1CCN(C2CCCCC2)CC1)c1ccccc1, which max response is on record?
The max response was 3.13% (inactive).

For CCN(CC)c1ccc(/C=C/C2=C3C=CC=CC3NC=C2)cc1 (stereo not drawn), which Potency is on record?
Its Potency is 18.4 µM (active).

Which max response does the source give for Cc1onc(-c2c(F)cccc2Cl)c1C(=O)O/N=C(\N)c1ccc([N+](=O)[O-])o1 here?
The max response was -3.32% (inactive).

For COc1ccc(-c2nc3c4ccccc4ccn3c2Cc2ccsc2)cc1OC, which max response is on record?
The max response was -2.92% (inactive).

Oc1sc(C=Nc2ccccc2)c2ccccc12 was tested. Which Potency did it give?
Its Potency is 20.6 µM (active).

For CN(C)c1ccc(/C=C/c2ccnc3ccccc23)cc1O, which Potency is on record?
Its Potency is 11.6 µM (active).

With CCOC(=O)N1CCC(Nc2nc3ccccc3nc2NS(=O)(=O)c2ccc(Cl)cc2)CC1 as the compound, how does the max response read?
Its max response is -1.97% (inactive).

CCN(CC)c1cc(C)c(/C=C/c2ccnc3ccccc23)cc1C was tested. Which Potency did it give?
The Potency was 13 µM (active).

Which Potency does the source give for CCCCCCc1cc2cc(-c3nnc(-c4ccccc4OC)o3)c(=O)oc2cc1O here?
Its Potency is 2.8 µM (active).

Cc1ccccc1OCC(=O)N/N=C/c1ccc(N(C)C)cc1 was tested. Which max response did it give?
The max response was -27.7% (inactive).

With CO/N=C/c1ccc(OC)c(Oc2nc(OC)cc(OC)n2)c1 as the compound, how does the max response read?
The max response was -21.4% (inactive).

How did the max response turn out when Cc1ccccc1N1C(=O)c2cccc3c(N(C)CCO)ccc(c23)C1=O was run?
The max response was -29.5% (inactive).

With Cc1ccc(N=C2NC(=O)/C(=C/c3cccn3C)S2)cc1 as the compound, how does the Potency read?
Its Potency is 9.94 µM (active).

CN1CCc2c(sc3c2C(=O)NC(c2ccc(-c4ccc(Cl)cc4)o2)N3)C1 (stereo not drawn) was tested. Which max response did it give?
The max response was -10.4% (inactive).

How did the Potency turn out when Cc1cccc(-c2noc(-c3ccc(NCc4ccco4)c([N+](=O)[O-])c3)n2)c1 was run?
The Potency was 14.6 µM (active).

With CC(C)(C)c1ccc(OCC(=O)Nc2ccc3c4c(cccc24)C(=O)NC3=O)cc1 as the compound, how does the max response read?
Its max response is 5.82% (inactive).

Which Potency does the source give for Oc1ccc(-c2nc(-c3ccc(O)c(O)c3)cs2)cc1 here?
The Potency was 4.44 µM (active).

CC1(C)Cc2ccccc2C2CC(O)C(=O)N21 (stereo not drawn) was tested. Which max response did it give?
The max response was -21.2% (inactive).

COc1ccc(/C=C2/CSC/C(=C/c3ccc(OC)c(OC)c3)C2=O)cc1OC was tested. Which Potency did it give?
Its Potency is 5.59 µM (active).

Which Potency does the source give for Cc1ccc(N=C2NC(=O)/C(=C/c3cn(C)c4ccccc34)S2)cc1C here?
Its Potency is 17.7 µM (active).

Which Potency does the source give for CCCCCCc1cc2cc(-c3nnc(-c4ccccc4)o3)c(=O)oc2cc1O here?
The Potency was 3.96 µM (active).

Which max response does the source give for Cc1cccc(C)c1NC(=S)NC(C)CCc1ccccc1 (stereo not drawn) here?
Its max response is 1.36% (inactive).

How did the Potency turn out when CCc1cccc2c(C(O)c3c[nH]c4ccccc34)c[nH]c12 (stereo not drawn) was run?
The Potency was 18.4 µM (active).

CCn1cc(/C=C/c2cc[n+](C)cc2)c2ccccc21 was tested. Which Potency did it give?
Its Potency is 0.79 µM (active).

Cc1cc(C)c2nccc(/C=C/c3ccc(N(C)C)cc3)c2c1 was tested. Which Potency did it give?
Its Potency is 10.3 µM (active).

Which Potency does the source give for CCN(CC)c1ccc(/C=C/c2cccc[n+]2C)c(OC)c1 here?
The Potency was 3.14 µM (active).

How did the Potency turn out when COc1ccc(OC)c(NC(=O)Cn2c(=O)n(-c3ccc(Cl)cc3)c(=O)c3c(C)c(C)sc32)c1 was run?
Its Potency is 20.6 µM (active).

How did the Potency turn out when CN(C)c1ccc(/C=C(\C#N)c2nc3ccccc3c(=O)[nH]2)cc1 was run?
Its Potency is 0.731 µM (active).

With Cc1ccc(S(=O)(=O)c2cc3ccccc3oc2=Nc2ccc3c(c2)OCO3)cc1 as the compound, how does the max response read?
Its max response is -1.94% (inactive).

How did the Potency turn out when N#CCC(=O)N/N=C/c1ccc(N2N=C(c3ccccc3)CC2c2ccccc2)cc1 (stereo not drawn) was run?
Its Potency is 18.4 µM (active).

How did the max response turn out when CC(=O)Nc1ccc(Nc2c3c4c(cccc4n(C)c2=O)C(=O)c2ccccc2-3)cc1 was run?
Its max response is -27.5% (inactive).

c1ccc2c(CCc3c[nH]c4ccccc34)ccnc2c1 was tested. Which Potency did it give?
The Potency was 20.6 µM (active).

For CCn1c(O)c(/C=N/NC(=O)c2ccncc2)c(=O)n(CC)c1=S, which max response is on record?
Its max response is -6.26% (inactive).

How did the max response turn out when CCCCn1c(N)c(N(Cc2ccccc2OC)C(=O)c2ccc([N+](=O)[O-])s2)c(=O)[nH]c1=O was run?
The max response was -9.57% (inactive).

c1ccc(Nc2nc(-c3ccccn3)cs2)cc1 was tested. Which max response did it give?
Its max response is -4.92% (inactive).

Cc1ccc(-c2cc(C(=O)N/N=C/C(Br)=C/c3ccccc3)n[nH]2)o1 was tested. Which max response did it give?
The max response was -23.7% (inactive).

For CC(=O)n1c2ccccc2c2nc3ccccc3nc21, which Potency is on record?
The Potency was 11.6 µM (active).

How did the max response turn out when O=S(=O)(Nc1nc2ccccc2nc1N1CCc2ccccc2C1)c1ccc(Br)cc1 was run?
Its max response is -17% (inactive).

How did the Potency turn out when CC(C)n1cnc2c(NCc3ccccc3)cc(N[C@H](C)CO)cc21 was run?
Its Potency is 12.5 µM (active).

How did the Potency turn out when COc1ccc(C(=O)/C=C/Nc2ccc([N+](=O)[O-])cc2C)c(OC)c1 was run?
Its Potency is 13 µM (active).

Which Potency does the source give for Cc1ccc2c(c1)Sc1c(ccc3ccccc13)N2 here?
Its Potency is 16.4 µM (active).

How did the Potency turn out when Cc1ccc(NC(=O)/C(C#N)=C\c2ccc(-c3ccc(Cl)cc3)o2)c(C)c1 was run?
Its Potency is 7.31 µM (active).

How did the max response turn out when NC(=O)CSc1nc2c(sc3ccccc32)c(=O)n1CCCC(=O)NCC1CCCO1 (stereo not drawn) was run?
Its max response is 3.7% (inactive).

Which max response does the source give for Cc1ccc(C2=NN(C(=O)c3cccs3)C(c3ccccc3O)C2)cc1 (stereo not drawn) here?
The max response was -0.929% (inactive).

CC(=O)c1cc(NC(=O)c2ccc(Cl)cc2)c(=O)oc1/C=C/N(C)C was tested. Which Potency did it give?
Its Potency is 6.27 µM (active).

With CN(Cc1cnn(Cc2ccccc2)c1)C(=O)c1cccc(S(=O)(=O)N2CCOCC2)c1 as the compound, how does the max response read?
The max response was -22% (inactive).

With O=C(NC(=S)Nc1ccc(N2CCCCC2)c(Cl)c1)c1ccc2c(c1)OCCO2 as the compound, how does the max response read?
The max response was -28.8% (inactive).

For O=C(CN1c2ccccc2Sc2ccccc21)NNC(=O)Nc1cccc(Cl)c1, which max response is on record?
Its max response is -28.8% (inactive).

Which Potency does the source give for COc1cc2nc(/C=C/c3ccc(N(C)C)cc3)sc2cc1SC here?
Its Potency is 20.6 µM (active).

CCCOc1cc(N(CC)CC)ccc1/C=C(/C#N)c1nc2ccc(C)cc2[nH]1 was tested. Which max response did it give?
Its max response is 0.514% (inactive).

How did the max response turn out when CC(C)(C)NCC(=Cc1ccccc1)C(=O)c1ccccc1 was run?
Its max response is 10% (inactive).

How did the max response turn out when O=S(=O)(Nc1nc2ccccc2nc1OCC(F)(F)F)c1cccs1 was run?
Its max response is -0.45% (inactive).

With C=CCn1cc(/C=C/c2cc[n+](C)cc2)c2ccccc21 as the compound, how does the Potency read?
The Potency was 2.23 µM (active).

For CC[n+]1ccccc1/C=C1\Sc2ccc(C)cc2N1C, which Potency is on record?
The Potency was 23.1 µM (active).
